According to PubChem BioAssay (NCATS):
“And” between values parts separate entries of the source, which are not always exact repeats. Identical values can stand only once. Results filed as inconclusive are left out. The source made the active and inactive calls. Unless noted, calls follow the shape of the dose curve; as a rule, active = well fitted curve in the direction sought with a large enough effect; inconclusive = small, poorly fitted or top-dose-only effect, or another doubt; inactive = no such curve, though single readings can be large; an effect the other way counts as inactive or inconclusive. Where a SMILES comes first, the peptide text is derived from it. The star is where a group is joined. AFC = O=c1cc(C(F)(F)F)c2ccc(N*)cc2o1

Tests used:
[1] = Primary qHTS for inhibitors of nuclear receptor binding SET domain protein 2 (NSD2) in an isogenic RCH-ACV NSD2 p.E1099K mutant (9B) (AID 1645876); also: nearly all actives have a fitted effect of over 70% in size; also: potency is read from the fitted curve at half-maximal effect; as to activity change, negative = viability loss: % is scaled to controls: 0 for no effect and ±100 for the full control effect
[2] = Primary qHTS for inhibitors of nuclear receptor binding SET domain protein 2 (NSD2) in an RCH-ACV wild type WT cells (2C) (AID 1645877); also: nearly all actives have a fitted effect of over 70% in size; also: potency is read from the fitted curve at half-maximal effect; as to activity change, negative = cell killing: % is scaled to controls: 0 for no effect and ±100 for the full control effect
[3] = biological target: Catechol O-methyltransferase (Homo sapiens) (UniProt P21964); assay: Confirmatory Screen for Target Class Profiling of Small Molecule Inhibitors of Methyltransferases (AID 1745852; calls by dose curve; also: potency is read from the fitted curve at half-maximal effect; as to activity change, negative = inhibition: % is scaled to controls: 0 for no effect and ±100 for the full control effect); conditions: MTase-Glo luminescence, SAH detection, recombinant enzyme; measured here: COMT max response; stronger effect = lower value
Chain of Catechol O-methyltransferase (Homo sapiens) (P21964 whole entry, looked up): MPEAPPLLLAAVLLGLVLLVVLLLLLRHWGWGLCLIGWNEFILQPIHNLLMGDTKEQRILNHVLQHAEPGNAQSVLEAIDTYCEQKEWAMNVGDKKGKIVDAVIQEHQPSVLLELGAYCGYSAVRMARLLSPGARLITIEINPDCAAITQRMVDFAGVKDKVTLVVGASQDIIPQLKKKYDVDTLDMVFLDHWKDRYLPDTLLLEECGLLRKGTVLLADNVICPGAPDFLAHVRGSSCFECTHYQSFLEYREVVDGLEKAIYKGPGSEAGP

[4] = biological target: Guanidinoacetate N-methyltransferase (Homo sapiens) (UniProt Q14353); assay: as above; conditions: activity change, negative = inhibition: at 57.3 µM (top of the series) unless noted
[5] = biological target: Nicotinamide N-methyltransferase (Homo sapiens) (UniProt P40261); assay: as above; conditions: MTase-Glo luminescence, SAH detection, recombinant enzyme; measured here: NNMT max response; stronger effect = lower value
Chain of Nicotinamide N-methyltransferase (Homo sapiens) (P40261 whole entry, looked up): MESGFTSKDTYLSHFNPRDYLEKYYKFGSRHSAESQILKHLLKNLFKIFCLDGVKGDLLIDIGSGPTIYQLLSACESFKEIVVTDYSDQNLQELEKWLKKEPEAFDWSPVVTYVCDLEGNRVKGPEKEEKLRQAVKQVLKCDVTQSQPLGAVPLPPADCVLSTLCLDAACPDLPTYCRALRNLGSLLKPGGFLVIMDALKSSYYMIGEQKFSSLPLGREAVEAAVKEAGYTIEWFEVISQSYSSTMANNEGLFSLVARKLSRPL

[6] = biological target: Phenylethanolamine N-methyltransferase (Homo sapiens) (UniProt P11086); assay: as above; conditions: MTase-Glo luminescence, SAH detection, recombinant enzyme; measured here: PNMT max response; stronger effect = lower value
Chain of Phenylethanolamine N-methyltransferase (Homo sapiens) (P11086 whole entry, looked up): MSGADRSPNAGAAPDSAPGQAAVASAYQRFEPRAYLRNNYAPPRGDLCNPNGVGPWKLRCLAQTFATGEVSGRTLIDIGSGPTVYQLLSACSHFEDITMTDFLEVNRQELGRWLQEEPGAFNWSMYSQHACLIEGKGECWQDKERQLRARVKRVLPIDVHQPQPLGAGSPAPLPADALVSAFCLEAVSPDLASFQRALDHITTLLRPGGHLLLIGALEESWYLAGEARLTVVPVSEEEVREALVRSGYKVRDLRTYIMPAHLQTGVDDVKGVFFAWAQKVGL

[7] = Viability counterscreen for antagonist of constitutive androstane receptor (CAR) against the NCATS DSHEA and TCM libraries (AID 1794837);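 also: compound exposure lasted 24 h before viability reading; 0% is about no effect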
Method in brief: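 Cell viability, CellTiter-Fluor, Ex/Em 405/540 nm, 1 h at 37C. HepG2-CYP2B6-hCAR, 2,500 cells/well; cpds + CITCO 48 uM final (antagonist mode), 24 h, 37C/5% CO2.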

[8] = Viability counterscreen for agonist of constitutive androstane receptor (CAR) against the NCATS DSHEA and TCM libraries (AID 1794838); also: 0% is about no effect
Method in brief: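 Viability by CellTiter-Fluor fluorescence, 405/540 nm, after 1 h at 37C. HepG2-CYP2B6-hCAR cells were exposed 24 h to test substances in presence of 0.75 uM PK11195 (final).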

[9] = biological target: Nuclear receptor subfamily 1 group I member 3 (Homo sapiens) (UniProt Q14994); assay: Primary qHTS for agonist of constitutive androstane receptor (CAR) against the NCATS DSHEA and TCM libraries (AID 1794839);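 also: HepG2 cells expressing human CAR with a CYP2B6 reporter plus PK11195 antagonist; 0% is about no effect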
Chain of Nuclear receptor subfamily 1 group I member 3 (Homo sapiens) (Q14994 whole entry, looked up): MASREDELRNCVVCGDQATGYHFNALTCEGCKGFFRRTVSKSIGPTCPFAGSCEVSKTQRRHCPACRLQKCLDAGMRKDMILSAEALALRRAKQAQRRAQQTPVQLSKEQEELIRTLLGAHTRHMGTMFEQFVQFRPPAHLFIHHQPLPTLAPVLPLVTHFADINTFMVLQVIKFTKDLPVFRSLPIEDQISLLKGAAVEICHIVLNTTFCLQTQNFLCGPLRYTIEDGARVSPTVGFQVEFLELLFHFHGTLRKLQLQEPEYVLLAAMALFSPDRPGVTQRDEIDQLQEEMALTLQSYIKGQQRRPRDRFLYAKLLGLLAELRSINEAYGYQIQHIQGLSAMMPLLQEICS
Method in brief: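 Luminescence from ONE-Glo luciferase was the agonist read-out in HepG2-CYP2B6-hCAR cells exposed 24 h to test substances. Wells also held the CAR antagonist PK11195 at 0.75 µM final. Viability was by CellTiter-Fluor fluorescence.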

[10] = HepG2 viability counterscreen (readout 2: ATP content) against the NCATS DSHEA and TCM libraries (AID 1794840); also: 0% is about no effect
Method in brief: (§1)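 1,000 HepG2 cells/well, 4 h attach; compounds ~24 h, 37C/5% CO2. Readout 1: GF-AFC 25 uM final, 30 min, fluorescence 380/510 nm. Readout 2: CellTiter-Glo, 30 min RT, luminescence.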

[11] = HepG2 viability counterscreen (readout 1: protease activity) against the NCATS DSHEA and TCM libraries (AID 1794841);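 also: cells exposed to compounds for about 24 h before the protease read; 0% is about no effect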
Method in brief: as §1

[12] = biological target: Glutathione peroxidase 1 (Homo sapiens) (UniProt P07203); assay: Primary qHTS Assay for Inhibitors of Recombinant Selenoprotein Glutathione Peroxidase 1 (GPX1) (AID 1845191); also: nearly all actives have a fitted effect of over 65% in size
Chain of Glutathione peroxidase 1 (Homo sapiens) (P07203 whole entry, looked up): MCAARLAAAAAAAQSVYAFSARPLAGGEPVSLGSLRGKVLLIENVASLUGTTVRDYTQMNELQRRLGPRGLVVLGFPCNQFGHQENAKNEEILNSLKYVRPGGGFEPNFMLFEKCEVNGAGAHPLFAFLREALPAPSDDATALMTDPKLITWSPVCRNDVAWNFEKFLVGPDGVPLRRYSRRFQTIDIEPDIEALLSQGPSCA
Method in brief: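 GR-coupled readout: NADPH consumption tracked by fluorescence, ex 340/em 450 nm, at t=0 and after 15 min at RT. Final mix 10 nM GPX1, 1 mM GSH, 0.5 mM CHP, 0.5 mM NADPH, 100 nM GR, 0.01% BSA, following 30 min enzyme–compound preincubation.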

## CN(C)CCCCC(=O)Nc1ccc(NC(=S)NC(=O)c2ccc(C(C)(C)C)cc2)cc1
[1]
  Potency: 1.83 µM (active)
[2]
  Potency: 2.3 µM (active)

## CC(C)=CCC(O)/C(C)=C/CO[C@@H]1O[C@H](CO)[C@@H](O)[C@H](O)[C@H]1O (stereo partly drawn)
[1]
  Potency: inactive
[2]
  Potency: inactive
[3]
  activity: -52%
[4]
  activity change, negative = inhibition: 0%
[5]
  activity: 0%
[6]
  activity: 5.19%
[7]
  outcome: inactive
[8]
  outcome: inactive
[9]
  outcome: inactive
[10]
  outcome: inactive
[11]
  outcome: inactive
[12]
  Potency: inactive

## CC[C@]1(O)CC2CN(CCc3c([nH]c4ccccc34)[C@@](C(=O)OC)(c3cc4c(cc3OC)N(C=O)[C@H]3[C@@](O)(C(=O)OC)[C@H](OC(C)=O)[C@]5(CC)C=CCN6CC[C@]43[C@@H]65)C2)C1 (stereo partly drawn)
[1]
  Potency: 0.0064 µM (active)
[2]
  Potency: 0.0064 µM (active)

## O=C(O)/C=C/c1ccc(-c2ccc(O)c(C34CC5CC(CC(C5)C3)C4)c2)cc1
[1]
  Potency: 0.325 µM (active)
[2]
  Potency: 0.145 µM (active)
[3]
  activity: 0.235%
[4]
  activity change, negative = inhibition: 1.42%
[5]
  activity: -84%
[6]
  activity: -0.0074%

## Oc1ccc(CNc2ccccc2F)c2cccnc12
[1]
  Potency: 12.9 µM (active)
[2]
  Potency: 4.09 µM (active)
[3]
  activity: -81.9%
[4]
  activity change, negative = inhibition: 2.39%
[5]
  activity: -0.361%
[6]
  activity: 6.4%
[12]
  Potency: inactive

## CCOC(=O)C(CCc1ccccc1)NC(C)C(=O)N1C(=O)N(C)CC1C(=O)O (stereo not drawn)
[1]
  Potency: inactive
[2]
  Potency: inactive

## Cc1nc([C@](C)(O)CO)sc1-c1cnc(N)c(O[C@H](C)c2cc(F)ccc2-n2nccn2)c1
[1]
  Potency: 8.33 µM (active)
[2]
  Potency: 13.2 µM (active)
[3]
  activity: -59.6%
[4]
  activity change, negative = inhibition: -0.524%
[5]
  activity: -12.8%
[6]
  activity: -10.9%

## C1CCC[C@H]2CCCN3CC[C@@H](CCCCCC[C@@H]4CCCN5CC[C@@H](CC1)O[C@@H]45)O[C@@H]23
[1]
  activity change, negative = viability loss: -4.42% [at 0.177 µM] (inactive)
[2]
  activity change, negative = cell killing: -1.13% [at 0.177 µM] (inactive)

## COC(=O)C1=C2Nc3ccccc3C23CCN2CCCC(C(C)O)(C1)C23 (stereo not drawn)
[1]
  Potency: inactive
[2]
  Potency: inactive
[3]
  activity: -1.85%
[4]
  activity change, negative = inhibition: 0%
[5]
  activity: 2.66%
[6]
  activity: -1.29%
[12]
  Potency: inactive

## CN(C)C/C=C/C(=O)Nc1cccc(C(=O)Nc2cccc(Nc3ncc(Cl)c(-c4c[nH]c5ccccc45)n3)c2)c1
[1]
  Potency: 64.9 nM (active) and 148 nM (active)
[2]
  Potency: 72.8 nM (active) and 132 nM (active)
[3]
  activity: -3.58%
[4]
  activity change, negative = inhibition: 1.16%
[5]
  activity: -56%
[6]
  activity: -9.06%
[12]
  Potency: inactive

## COC(=O)C1=CO[C@@H](O[C@@H]2O[C@H](CO[C@@H]3O[C@H](COC(=O)/C=C/c4cc(OC)c(O)c(OC)c4)[C@@H](O)[C@H](O)[C@H]3O)[C@@H](O)[C@H](O)[C@H]2O)[C@@H]2C(CO)=CC[C@H]12
[1]
  Potency: inactive
[2]
  Potency: inactive
[3]
  activity: -63.8%
[4]
  activity change, negative = inhibition: -1.94% [at 19.1 µM]
[5]
  activity: -1.52%
[6]
  activity: -1.68%
[12]
  Potency: inactive

## C=C1C(=O)OC2C1CCC(=C)C1CC(OC(C)=O)C(=C)C12 (stereo not drawn)
[1]
  Potency: 10.3 µM (active)
[2]
  Potency: 3.25 µM (active)
[3]
  activity: -65.1%
[4]
  activity change, negative = inhibition: -10.4%
[5]
  activity: -9.15%
[6]
  activity: -8.53%
[12]
  Potency: inactive

## C/C=C/c1cc(OC)c2c(c1)[C@@H](C)[C@@H](c1ccc(O)c(OC)c1)O2
[1]
  Potency: 8.98 µM (active)
[2]
  Potency: 14.2 µM (active)
[3]
  activity: -61.3%
[4]
  activity change, negative = inhibition: -6.75%
[5]
  activity: -7.01%
[6]
  activity: -5.03%
[12]
  Potency: inactive

## O=C(O)c1cn(C2CC2)c2cc(N3C[C@@H]4C[C@H]3CN4)c(F)cc2c1=O
[1]
  Potency: inactive
[2]
  Potency: inactive

## CCc1c(C)nc2c(-c3cnn(-c4cc(CO)ccn4)c3)c[nH]n2c1=O
[1]
  Potency: inactive
[2]
  Potency: inactive

## CC(C)CCC1(O)C(=O)C(C)(C)C(O[C@@H]2O[C@H](CO)[C@@H](O)[C@H](O)[C@H]2O)C(C)(C)C1O (stereo partly drawn)
[1]
  Potency: inactive
[2]
  Potency: inactive
[3]
  activity: -56.9%
[4]
  activity change, negative = inhibition: -2.97% [at 29.8 µM]
[5]
  activity: -3.79%
[6]
  activity: -2.04%
[12]
  Potency: inactive

## C=C(C)C1Cc2cc(C(=O)OC3OC(CO)C(O)C(O)C3O)ccc2O1 (stereo not drawn)
[1]
  Potency: inactive
[2]
  Potency: inactive
[3]
  activity: -58%
[4]
  activity change, negative = inhibition: -3.06%
[5]
  activity: -2.77%
[6]
  activity: -3.74%
[12]
  Potency: inactive

## NCc1c[nH]c(=S)n1[C@@H]1CCc2c(F)cc(F)cc2C1
[1]
  Potency: inactive
[2]
  Potency: inactive

## CC(=O)N[C@@H](Cc1c[nH]c2ccccc12)C(=O)N[C@@H](CCC(=O)O)C(=O)N[C@@H](Cc1cnc[nH]1)C(=O)N[C@@H](CC(=O)O)C(=O)Nc1ccc2c(C(F)(F)F)cc(=O)oc2c1 (Ac-WEHD-{AFC})
[1]
  Potency: inactive
[2]
  Potency: inactive

## C=C[C@H]1[C@H](O[C@@H]2O[C@H](CO)[C@@H](O)[C@H](O)[C@H]2O)OC=C(C(=O)OC)[C@H]1CCOC(=O)c1cc(O)c(O)c(O)c1
[1]
  Potency: inactive
[2]
  Potency: inactive
[3]
  activity: -67.5%
[4]
  activity change, negative = inhibition: 1.49% [at 29.8 µM]
[5]
  activity: 0.422%
[6]
  activity: -11.3%
[12]
  Potency: inactive

## COc1cc(/C=C/C(=O)OC[C@H]2O[C@@](CO)(O[C@H]3O[C@H](CO)[C@@H](O)[C@H](O)[C@H]3O)[C@@H](OC(=O)/C=C/c3ccc(O)c(OC)c3)[C@@H]2O)ccc1O
[1]
  Potency: inactive
[2]
  Potency: inactive
[3]
  activity: -51%
[4]
  activity change, negative = inhibition: -4.9% [at 19.1 µM]
[5]
  activity: -6.08%
[6]
  activity: -2.86%
[12]
  Potency: inactive

## Cc1cc(Nc2ccc(NC(=O)c3ccc(Nc4ccnc5ccccc45)cc3)cc2)nc(N)n1
[1]
  Potency: 1.83 µM (active)
[2]
  Potency: 0.817 µM (active)
[3]
  activity: -15.9%
[4]
  Potency: 30.4 µM (active)
[5]
  activity: -17.6%
[6]
  activity: -11.7%

## Cc1cc(C)nc(NS(=O)(=O)c2ccc(NC(=S)NC(=O)COc3ccc(Br)cc3Cl)cc2)n1
[1]
  Potency: inactive
[2]
  Potency: inactive
